In PubChem BioAssay AID1259415 (National Center for Advancing Translational Sciences (NCATS), 2018) one finds activity change, negative = inhibition data, which are given here for 90 molecules.

Screen size: about 410,000 compounds; about 18,000 (4.4%) were called active. Not shown: some 7% with an inconclusive outcome. The full list was thinned out, with actives kept by preference. Values without a mark were called inactive. Rule as the data show it: active = activity change below about -60%; inconclusive = no clear call, values can overlap the other calls; inactive = above about -39%.
% is scaled to controls: 0 for no effect and ±100 for the full control effect.

The nature of the experiment: qHTS Assay for inhibitors of the human cytomegalovirus (HCMV). The settings on record: HFF cells, HCMV-luciferase reporter, 72 h; at 57.5 µM; hits give low values. In short, it runs like this: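 After 16 h attachment at 37C, HFF cells received test compound and HCMV-luciferase (1 PFU/cell); reporter luminescence read 72 h later, data normalized against buffer-only and known inhibitor Salinomycin.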
For orientation: In qHTS, concentration-response curves come from the screen itself.
For `CC1CCCCC1NC(=O)CCS(=O)(=O)c1ccc2c(c1)NC(=O)CO2` (stereo not given), the activity change, negative = inhibition was -22.8%.
The same measure for `CCOCCC(=O)Nc1ccc2c(c1)c(=O)n(C)n2-c1ccc2ccccc2c1`: -74.6% (active); for `Cc1cc(C)cc(NC(=O)CCCc2nc(-c3ccccc3Cl)no2)c1`: -10.6%; for `Cc1ccc2cccc(NC(=O)c3cccc4ccccc34)c2n1`: -10.4%.
With `Cc1cc(N=CC2=C(O)CCCC2=O)no1`, the activity change, negative = inhibition is 2.05%.
The same measure for `Cc1ccc(CNC(=O)C2CC(c3ccccc3[N+](=O)[O-])=NO2)o1` (stereo not given): -11.5%; for `CCOc1ccccc1N1CCN(C(=O)c2ccc3[nH]c(C)c(C)c3c2)CC1`: -4.04%; for `Cc1ccc(C)c(Cn2c(C)c(CNCc3ccc(F)cc3)c(C(=O)O)c2C)c1`: 18.1%.
The same measure for `CC(C)NC(=O)c1ccccc1S(=O)c1ccccc1C#N` (stereo not given): -72.2% (active); for `CCOC(=O)Nc1ccc2c(c1)N(C(=O)CCN1CCN(CCO)CC1)c1ccccc1CC2`: -20.5%.
Take `Cc1coc2cc3oc(=O)c(CCC(=O)O)c(C)c3cc12`: the activity change, negative = inhibition was -38.4%.
The same measure for `Nc1[nH]c(=S)nc2nc(-c3ccccc3)c(-c3ccccc3)nc12`: -3.08%.
The same measure for `O=C(/C=C/c1cccc([N+](=O)[O-])c1)NCCSCc1ccco1`: -19.7%; for `COc1ccc(N2CCN(c3nc(-c4ccccc4F)nc4ccccc34)CC2)cc1`: -30%; for `CCCNC(=O)C1(C)CCCN(Cc2cccc(C(F)(F)F)c2)C1` (stereo not given): -32.6%.
The same measure for `Cc1ccsc1CN(C(=O)c1oc2ccc(Br)cc2c1C)C1CCS(=O)(=O)C1` (stereo not given): 30.1%.
As to `Cc1ccc(S(=O)(=O)N(C)C)cc1NC(=O)COC(=O)c1c(C)noc1C`, the activity change, negative = inhibition is -108% (active).
The same measure for `O=C(Nc1ccc(F)cc1F)c1cnn(-c2ccc(F)cc2)c1-n1cccc1`: -4.17%.
The same measure for `CN(CC(=O)Nc1ccccc1Cl)C(=O)COc1cccc2c1OC(C)(C)C2`: -11.1%.
The same measure for `COc1ccc(CNc2nc(-c3ccccc3)nn2C(=O)c2ccccc2OC)cc1`: -16.2%; for `O=C1CC(Sc2ncn[nH]2)C(=O)N1c1ccccc1` (stereo not given): -11.2%.
Regarding `CCOc1cc(-c2nnc(SCC(=O)NC3CCCCC3)nc2-c2ccc(OC)c(OCC)c2)ccc1OC`, the activity change, negative = inhibition is 8.79%.
The same measure for `CCOc1ccc(NC(=O)CSc2c3c(nc4ccccc24)CCCC3)cc1`: -11.9%; for `Cn1nc(-c2ccccc2)c2cc([N+](=O)[O-])ccc21`: -91.8% (active); for `CCCCN(CC)CCCNC(=O)Cn1ncc2c([nH]c3ccc(C)cc32)c1=O`: -8.89%.
The value for `c1cncc(CNC2=NCCC2)c1` was 46.1%.
Take `CC1CC(C)CN(CC(=O)Nc2ccc(S(N)(=O)=O)cc2)C1` (stereo not given): the activity change, negative = inhibition is -88.1% (active).
The value for `COc1ccc(OC)c(NC(=O)CSc2nc3ccccc3nc2N2CCCCC2)c1` was 19.8%; that for `Cc1oc2ncn(CC(C)C)c(=O)c2c1C(=O)N1CCN(c2ccccc2F)CC1` was 14.5%; that for `COc1ccc(CNC(=O)CSCc2nc(-c3ccccc3F)oc2C)cc1` was -16%.
The value for `CCCN(CC(=O)Nc1ccccc1C)C(=O)c1ccc2[nH]c3c(c2c1)CC(C)CC3` (stereo not given) was -61.3% (active); that for `COc1ccc(CCNc2nc(-c3ccc(Cl)cc3)cc(C(F)(F)F)n2)cc1OC` was -19.1%; that for `CCCS(=O)(=O)Nc1cccc(-c2cn3ccsc3n2)c1` was -0.309%.
The same measure for `Cc1c(Cl)cccc1NC(=O)CSc1ccc(-c2cccnc2)nn1`: -12.1%; for `CC(C)(C)NC(=O)/C(=C/c1cccnc1)NC(=O)c1ccco1`: -61.3% (active); for `COc1ccc2c(CC(=O)N3CCc4cc(OC)c(OC)cc4C3)coc2c1`: -13.1%.
On to `Cc1ccc(-c2cc(=O)c3ccc(F)cc3[nH]2)cc1`, for which the activity change, negative = inhibition was 3.06%.
For `CC(C)CC1NC(=O)c2cc(Cl)ccc2-n2c1nc1ccccc1c2=O` (stereo not given), the activity change, negative = inhibition was -99.6% (active).
The value for `COc1ccccc1N(C)S(=O)(=O)c1ccc(Cl)c(C(=O)N2CCC(C(N)=O)CC2)c1` was -15.9%.
The value for `CCOC(=O)c1ccc(NC(=O)Cn2c(=O)n(-c3ccc(C)cc3)c(=O)c3c2cnn3C)cc1` was 2.83%; that for `COc1cc(C(=O)NCCc2csc3nc(-c4ccccc4C)nn23)cc(OC)c1OC` was 7.41%.
Turning to `CC(C)c1ccc(Cn2c(COc3ccccc3)nc3ccccc32)cc1`, the activity change, negative = inhibition is 57.2%.
In the case of `O=c1[nH]c(=O)n(CCc2ccc(F)cc2)c(O)c1/C=N/N1CCCCC1`, the activity change, negative = inhibition was -4.21%.
As for `Cc1ccc(CN2CCNC(=O)C2CC(=O)NCc2csc(C(C)C)n2)cc1` (stereo not given), the activity change, negative = inhibition is 6.06%.
On to `Cn1c(=O)cc(OCC(=O)N2CCN(c3ccccc3)CC2)c2ccccc21`, for which the activity change, negative = inhibition is 0.385%.
The same measure for `COC(=O)c1ccccc1NC(=O)Cn1c(=O)cc(C)c2c(C)nn(-c3cccc(Cl)c3C)c21`: -6.78%; for `COc1ccc(Cl)cc1NC(=O)CSc1nc(-c2cccs2)cc(C(F)(F)F)n1`: -23.8%; for `Cc1[nH]n(-c2ccccc2)c(=O)c1/C=N/NC(=O)c1ccoc1C`: -99.7% (active).
With `CCOc1ccccc1OCCCNCc1ccccc1`, the activity change, negative = inhibition is -10.8%.
The value for `CCc1cc2c(cc3c(=O)n(CC(=O)N4CCN(c5cc(Cl)ccc5C)CC4)nc(CC)n32)s1` was 12.7%; that for `CCCCCCCC(=O)NC(Nc1ccccc1OC)C(Cl)(Cl)Cl` (stereo not given) was -23.2%; that for `CC(=NNC(=S)N1CCCCCC1)c1ccccn1` was -98.7% (active).
The value for `CC(C)c1ccc2oc(-c3cc(NC(=O)c4cccs4)ccc3Cl)nc2c1` was -18.9%; that for `CC(C)c1ccc(NS(=O)(=O)c2ccc3[nH]cc(C(=O)NC4CCCC4)c(=O)c3c2)cc1` was 9.04%.
The same measure for `CC(=O)Nc1ccc(S(=O)(=O)N(C)CC(=O)NCCC2=CCCCC2)cc1`: -7.2%.
Turning to `CC1CCN(C(=O)c2cccc(S(=O)(=O)N3CCCc4ccccc43)c2)CC1`, the activity change, negative = inhibition was -31.3%.
Regarding `COc1cccc(C(CC(=O)NCCN2CCOCC2)NS(=O)(=O)c2ccc(C)cc2)c1OC` (stereo not given), the activity change, negative = inhibition was -35.5%.
The value for `Cn1c(=O)n(Cc2c(F)cccc2Cl)c(=O)c2c1nc1n2CCN1c1ccc(F)cc1` was 17.8%; that for `CCOC(=O)C1=C(CC)Nc2ccccc2N=C1N` was 40.2%; that for `CCN(CCCCOC(=O)c1ccc(OC)c(OC)c1)C(C)Cc1ccc(OC)cc1` (stereo not given) was -37%.
On to `C/C(=N\NS(=O)(=O)c1ccc(Cl)cc1)c1ccc(NC(=O)c2ccco2)cc1`, for which the activity change, negative = inhibition was -65.3% (active).
The same measure for `O=S(=O)(Nc1ncnc2sccc12)c1cccc(F)c1`: 30.2%; for `CCCN(C(=O)Cn1ncc2c([nH]c3ccc(C)cc32)c1=O)c1ccccc1C`: -8.94%.
As to `C[C@@H](NC(=O)OC(C)(C)C)c1nnc(S(=O)(=O)Cc2ccccc2)o1`, the activity change, negative = inhibition was -105% (active).
The value for `COc1cc(OC)c(OC)cc1/C=C/c1nc2cc3ccccc3cc2c(=O)n1-c1ccc(F)c(Cl)c1` was 11%; that for `COc1ccc(OC)c(NC(=O)CSC2=Nc3ccccc3C3=NC(CC(=O)NCCc4ccccc4)C(=O)N23)c1` (stereo not given) was 3.26%.
For the molecule `COc1cc(Cl)ccc1Nc1ncc(C(=O)N2CCN(c3ccccc3OC)CC2)c2ccccc12`, the activity change, negative = inhibition was 9.53%.
The same measure for `CNC(=O)c1ccc(-c2nc(CN3CCc4ccccc43)c(C)o2)cc1`: 18.4%; for `C[C@H](CO)N1C[C@H](C)[C@H](CN(C)CC2CC2)Oc2ccc(NC(=O)CCN3CCOCC3)cc2C1=O`: -26.7%; for `CC1CCCCC1NC(=O)/C(C#N)=C/C=C/c1ccccc1[N+](=O)[O-]` (stereo not given): -109% (active).
Regarding `CN(C)CCCNC(=O)/C=C/c1ccc(OCc2c(F)cccc2Cl)cc1`, the activity change, negative = inhibition is -62.7% (active).
With `COc1ccc2c(c1)C(C)=CC(C)(C)N2C(=O)Nc1ccccc1`, the activity change, negative = inhibition was -99.4% (active).
The value for `O=C(CSc1ccc(/C=N/NC(=O)c2cccc(F)c2)o1)Nc1ccccc1` was -21.6%; that for `CCCCn1c(=O)c2oc3ccccc3c2n(CC(=O)Nc2ccccc2OC)c1=O` was 17%.
The same measure for `COc1ccccc1/C=C/C1=NC(=C\N(C)C)/C(=O)O1`: 64.2%; for `O=C1C=CN2CCCC2CC1` (stereo not given): -5.48%; for `CN1CCN(Cc2nc3cc(NC(=O)COc4ccc([N+](=O)[O-])cc4)ccc3n2C)CC1`: 18.6%.
The same measure for `CCN(CC)c1ccc(/C=N/NC(=O)CNC(=O)c2cccs2)cc1`: -20%.
For `N#Cc1cccc(NC(=O)N[C@H]2CC[C@@]34CCCN3C(=O)CCC[C@H]4C2Cc2ccccc2)c1` (stereo not given in full), the activity change, negative = inhibition was 0.85%.
Regarding `COC(=O)c1ccc(NC(=O)CCc2c(C)nc3c(c(C)nn3-c3ccc(C)cc3)c2C)cc1`, the activity change, negative = inhibition was -19.7%.
The value for `CCc1c(C)nc2ncnn2c1N1CCC(C(=O)NCc2ccc3c(c2)OCO3)CC1` was -29.2%; that for `C=CCC1(C#N)C(=S)NC(C)=C(C(=O)OCC)C1c1ccccc1` (stereo not given) was 21.2%.
The same measure for `O=C(OCC(O)C(O)COC(=O)c1ccccc1)c1ccccc1` (stereo not given): 4.04%.
The same measure for `O=C(c1ccc(C(F)(F)F)cc1)N1CCC(c2nc(-c3ccc(S(=O)(=O)N4CCCC4)cc3)no2)CC1`: -39.7%.
Turning to `CCOC(=O)C1=C(N)N(c2ccc(C)cc2)C2=C(C(=O)CCC2)C1c1cccs1` (stereo not given), the activity change, negative = inhibition was -86.5% (active).
The value for `Cc1cccc(NC(=O)N2CCC(CN3CCc4ccccc4C3)CC2)c1C` was 7.59%.
On to `CCOC(=O)C1CCN(C(=O)Nc2cccc(OC)c2)CC1`, for which the activity change, negative = inhibition was 5.16%.
The value for `Cn1c(=O)c2c(nc(NCCc3ccccc3)n2Cc2ccccc2Br)n(C)c1=O` was 6.41%; that for `Cc1cccc(NC(=O)c2ccc(F)c(S(=O)(=O)N(C)C3CCCCC3)c2)c1` was -81.6% (active); that for `CCSc1ccccc1C(=O)NCc1ccc(OC)cc1` was -19.4%.
